Shown are actives, neighbours in structure and some others; about 3.3% of the full set was active somewhere.
697 NFkB inh: inhibitors of the PMA/ionomycin-induced NF-kB reporter in 697 B cells; AID 435022; actives 0.33% (n = 330,000); inhibition, % at 4 µM; 697 B-cell NF-kB luciferase reporter, 16 h; in the data active = inhibition above about 35%
SMARCA2 activ: SMARCA2 function activation, primary screen; AID 652017; activation, % at 9.1 µM; MG213 cells, MMTV-luciferase reporter, dexamethasone, overnight; actives 1% (n = 370,000); in the data active = activation above about 7.8%;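 note: 0% = vehicle wells and 100% = reference activator wells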
esBAF inh: SWI/SNF esBAF complex inhibition | AID 602393 | reporter increase, % at 12.5 µM | mouse ES cells, Bmi1-luciferase knock-in reporter, 24 h; 100% = twice the neutral-well signal | actives 2% (n = 350,000); in the data active = activation above about 40%;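 note: 0% = median of the plate's neutral control wells and 100% = double that signal; a rise in the Bmi1 reporter signal indicates esBAF inhibition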
Gli-Sufu block: Gli-Sufu pathway antagonism | Sufu-KO-LIGHT fibroblasts, Gli luciferase reporter luminescence | actives 0.74% (n = 340,000) | AID 588413 | inhibition, % at 5 µM;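 active = inhibition above about 55%, limit read from the data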;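 note: 0% = DMSO-treated cells and 100% = wells with medium but no cells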
Jurkat NFkB inh: inhibitors of the PMA/ionomycin-induced NF-kB reporter in Jurkat cells; actives 0.53% (n = 330,000); AID 435003; inhibition, % at 4 µM; PMA/ionomycin-induced NF-kB luciferase reporter, luminescence; in the data active = inhibition above about 50%
* = called active by the depositor; · = no result given.

SMILES	697 NFkB inh	SMARCA2 activ	esBAF inh	Gli-Sufu block	Jurkat NFkB inh
Cc1c(C(=O)Nc2cc(F)ccc2F)sc2nc3n(c(=O)c12)CCCCC3	-95.4	5.8	70.9*	-11.6	-113.5
COC(=O)C(CC(=O)c1ccccc1)CC(=O)c1ccccc1	-5.3	3.5	53.4*	1.1	-17.4
CCCOC(=O)c1ccc2c(c1)C(=O)N(c1ccccc1)C2=O	-7.5	-1.1	58.4*	2.9	8.7
O=C(N/N=C/c1ccc[nH]1)c1sc2ccccc2c1Cl	-16.5	0.9	55.3*	-3.2	-10.7
C[C@H]1CN([C@@H](C)CO)C(=O)c2cc(C#CCN(C)C)cnc2O[C@H]1CN(C)S(C)(=O)=O	·	·	-2.3	·	·
C[C@@H]1CN([C@H](C)CO)C(=O)Cc2cc(NC(=O)CCC(F)(F)F)ccc2O[C@H]1CN(C)S(=O)(=O)c1ccc(Cl)cc1	·	·	2.4	·	·
O=C(CSc1nnnn1-c1ccc(Cl)cc1)NC(=O)Nc1ccc2c(c1)OCCO2	-57.1	1.8	56.1*	-19.0	-25.6
O=C(NC(=O)c1ccc(Cl)cc1)OC1CCCCC1	-20.4	1.1	·	2.3	-16.9
COc1cccc(OCC(=O)O/N=C(\N)c2ccncc2)c1	-16.7	1.3	46.9*	-21.6	-13.7
O=C(C[C@H]1C[C@@H]2c3cc(NC(=O)Cc4ccncc4)ccc3O[C@@H]2[C@H](CO)O1)NCC1CC1	·	·	-2.1	·	·
Cc1ccc(NCC(=O)c2ccccc2)cc1Cl	13.8	5.4	34.6	-27.1	-2.5
CC=Cc1ccc2n(c1=O)C[C@@H]1[C@@H](CO)[C@H](C(=O)NCc3ccncn3)N(C(=O)NC3CCCC3)[C@H]21 (mixture of isomers)	·	·	-4.7	·	·
Cc1cc(Cl)c2oc(C(=O)N3CCOCC3)c(C)c2c1	·	2.9	66.7*	·	·
O=C(C[C@@H]1CC[C@H](NC(=O)c2ccccc2)[C@H](CO)O1)NCc1ccncn1	·	·	-6.6	·	·
Cc1ccc(Cc2c(-c3ccc(F)cc3)nc3cc(C)ccn23)cc1	·	3.1	44.2*	·	·
Cc1ccc(-c2n[nH]c(=O)c3ccccc23)cc1S(=O)(=O)NCCN1CCOCC1	7.3	-1.3	-1.4	-20.4	-6.3
O=C(O)c1ccc(N/C(=N\S(=O)(=O)c2ccc(Cl)cc2)c2ccccc2)cc1	11.9	-1.1	0.5	-0.7	3.5
N#CCSc1nc2c(cc1C#N)CCCC2	-5.9	-0.8	-42.7	14.8	-20.6
COc1cccc2sc(=NC(=O)CCS(=O)(=O)c3ccc(C)cc3)n(C)c12	15.6	1.1	-0.9	4.0	-10.6
O=C(Nc1ccccn1)Nc1ccccc1Cl	-72.7	2.1	53.1*	22.7	-51.7
Cc1ccccc1Nc1nc(N)nc(CN(C)c2ccccc2)n1	-0.7	0.3	46.8*	-7.8	0.1
CCCCN1C(=O)/C(=C/C=C2/CC(C)(C)CN2C)SC1=S	-33.8	0.4	93.1*	-38.8	-30.0
O=C(Nc1ccc2c(c1)OCO2)c1cc(-c2ccccc2Cl)on1	-0.6	3.7	60.2*	-0.7	-49.2
Cc1cccc(C(=O)N=c2sccn2C)c1[N+](=O)[O-]	-52.9	2.8	56.5*	-43.0	-56.7
COc1ccccc1-c1cnc2c(c1)C(=O)N([C@H](C)CO)C[C@@H](C)[C@H](CN(C)Cc1ccc(F)cc1)O2	·	·	-0.1	·	·
SMILES	697 NFkB inh	SMARCA2 activ	esBAF inh	Gli-Sufu block	Jurkat NFkB inh
CC(C)c1ccc(NC(=O)c2n[nH]c(=O)c3ccccc23)cc1	·	3.2	60.1*	-78.5	·
C=CC(=O)NC(C)(C)Cc1ccccc1	-18.1	-0.5	-5.7	3.7	-8.8
C[C@@H]1CN([C@@H](C)CO)C(=O)c2cc(NC(=O)Nc3cccc4ccccc34)ccc2O[C@@H](C)CCCCO[C@@H]1CN(C)S(=O)(=O)c1cccs1	·	·	2.4	·	·
Cc1cccc(C)c1N/C=C/c1onc(C)c1[N+](=O)[O-]	14.4	1.6	-0.7	8.6	-12.2
COc1ccc(CNc2ncccc2[N+](=O)[O-])cc1	-25.5	3.0	54.1*	-63.9	-36.7
COc1ccc(C(=O)/C=C/Nc2cc(C)on2)c(OC)c1	-1.0	2.7	66.2*	-37.6	-28.9
Cc1nc2ccc([N+](=O)[O-])cc2nc1C	7.8	-2.4	·	24.5	3.7
O=C(N/N=C/c1cccnc1)c1cc(-c2ccc(Cl)cc2)nc2ccccc12	-7.4	-4.4	20.9	2.9	4.2
COCC(=O)N1C[C@H](C)[C@H](OC)CN(C)C(=O)c2cc(NC(=O)c3cc(C)on3)ccc2OC[C@@H]1C	·	·	-4.2	·	·
Cc1cc(C(=O)CN2C(=O)NC3(CCCCC3)C2=O)c(C)n1Cc1ccc2c(c1)OCO2	-23.3	-2.2	50.7*	-25.0	-0.4
COc1ccc2c(C(=O)c3ccc(C)cc3)n(Cc3ccc(C(N)=O)cc3)[n+]([O-])c2c1	-124.1	4.0	100.9*	-10.3	-62.6
CCCN(C)C[C@@H]1Oc2cc(-c3cccnc3)ccc2S(=O)(=O)N([C@H](C)CO)C[C@@H]1C	·	·	2.3	·	·
C[C@@H]1CN([C@H](C)CO)C(=O)c2cc(C3=CCCCC3)cnc2O[C@@H]1CN(C)C(=O)c1cccc(F)c1	·	·	5.4	·	·
O=C(NNC(=O)c1ccccc1F)c1ccc2[nH]c(=O)c(=O)[nH]c2c1	-8.7	0.9	27.2	-8.4	9.2
COc1ccc(-c2coc3cc(O)ccc3c2=O)cc1OC	-42.2	5.0	58.9*	-23.9	2.0
COc1ccc(S(=O)(=O)Nc2cc(C(=O)NC(C)C)ccc2N2CCOCC2)cc1	6.9	1.7	·	7.8	1.2
CC(C)C#Cc1ccc2c(c1)O[C@H](CN(C)Cc1cccnc1)[C@@H](C)CN([C@@H](C)CO)S2(=O)=O	·	·	15.7	·	·
CC1CCN(CC(=O)NCc2ccccc2)CC1	-1.1	-3.9	-2.3	-2.4	-6.6
O=C(c1cccc(Br)c1)c1coc2ccc(O)cc12	-78.1	3.8	69.9*	-4.8	-75.6
O=C(NCc1ccco1)c1ccc2ccccc2c1	-34.1	1.7	72.0*	-43.9	-35.6
N/C(=N\N=C\c1ccc(O)cc1)c1nonc1N	-149.3	0.1	·	-85.7	-70.4
Cc1cccc(C(=O)NNC(=O)c2ccc(F)cc2)c1	5.0	-0.2	·	-1.3	-9.6
COc1ccccc1C#Cc1ccc2c(c1)O[C@H](CN(C)Cc1ccccc1)[C@H](C)CN([C@@H](C)CO)S2(=O)=O	·	·	-3.7	·	·
CCc1ccc(N/C(N)=N/c2nc(CSc3ccccn3)cc(=O)[nH]2)cc1	-50.4	-1.9	·	47.5	16.0
Cc1ccc(NCCC(=O)c2ccccc2)cc1Cl	-17.2	1.3	59.6*	8.4	-29.7
CCOc1cccc(-c2nc3cc(C)ccc3o2)c1	-123.7	4.3	50.4*	-81.4	-118.0
CCc1nnc(NC(=O)c2ccc(-c3ccccc3Cl)o2)s1	1.6	-3.9	53.2*	-47.0	-21.5
COc1ccccc1C(=O)Nc1cccc2cccnc12	-34.2	2.8	64.1*	-19.9	-39.8
C[C@@H](O)C#Cc1ccc2c(c1)O[C@@H](CN(C)Cc1ccccn1)[C@@H](C)CN([C@@H](C)CO)S2(=O)=O	·	·	0.8	·	·
